From PubChem BioAssay (EPA / NIEHS)
Results filed as inconclusive are left out. Calls of active or inactive are those of the source. The calls were made as follows: active = hit-call score of the fitted dose curve at least 0.9, where 1 is the maximum; inconclusive = response in the unintended direction; inactive = score below 0.9.

Columns and labels:
[1] = tested on: zebrafish Peroxisome Proliferator-activated Receptor gamma (PPARg), gene 557037; test: ATG_zfPPARg_XSP1: Attagene TRANS-FACTORIAL Multi-Species (XSP1) HepG2 Assay for zebrafish Peroxisome Proliferator-activated Receptor gamma (PPARg) (AID 2283801)
In short: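 HepG2 cells transiently transfected with GAL4-UAS reporter units including a zebrafish PPARg–GAL4 chimera, dosed 24 h with 3 nM 6-alpha-fluorotestosterone present. Reporter mRNA quantified by RT-PCR, FAM labelling, HpaI digestion and capillary electrophoresis; induction versus DMSO.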

[2] = molecular target: mouse Peroxisome Proliferator-activated Receptor gamma (PPARg), Pparg (gene 19016) (UniProt P37238); test: ATG_mPPARg_XSP1: Attagene TRANS-FACTORIAL Multi-Species (XSP1) HepG2 Assay for mouse Peroxisome Proliferator-activated Receptor gamma (PPARg) (AID 2283802)
Sequence of mouse Peroxisome Proliferator-activated Receptor gamma (PPARg), Pparg (gene 19016) (P37238 whole entry, looked up, the tested form may be a part): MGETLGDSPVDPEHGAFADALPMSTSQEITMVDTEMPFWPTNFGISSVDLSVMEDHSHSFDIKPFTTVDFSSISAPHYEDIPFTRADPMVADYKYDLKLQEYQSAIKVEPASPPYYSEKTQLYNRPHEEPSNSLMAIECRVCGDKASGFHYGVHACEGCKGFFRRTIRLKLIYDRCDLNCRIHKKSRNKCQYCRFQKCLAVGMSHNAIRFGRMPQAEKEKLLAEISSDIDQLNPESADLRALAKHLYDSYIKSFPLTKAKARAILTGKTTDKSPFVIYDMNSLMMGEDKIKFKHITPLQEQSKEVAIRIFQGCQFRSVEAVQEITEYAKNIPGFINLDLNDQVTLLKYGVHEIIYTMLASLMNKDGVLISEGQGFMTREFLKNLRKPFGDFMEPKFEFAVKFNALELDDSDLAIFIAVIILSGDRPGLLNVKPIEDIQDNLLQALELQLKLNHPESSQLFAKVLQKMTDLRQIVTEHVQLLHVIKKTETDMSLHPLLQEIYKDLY
In short: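 HepG2 cells transiently transfected with GAL4-UAS reporter units driven by mouse PPARg–GAL4 chimera; 3 nM 6-alpha-fluorotestosterone present. After 24 h dosing, reporter mRNA quantified by RT-PCR, fluorescent labelling and capillary electrophoresis; gain of signal versus DMSO.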

[3] = molecular target: Nuclear receptor subfamily 1 group I member 2 (Mus musculus) (UniProt O54915); test: ATG_mPXR_XSP1: Attagene TRANS-FACTORIAL Multi-Species (XSP1) HepG2 Assay for mouse Pregnane X Receptor (PXR) (AID 2283803)
Sequence of Nuclear receptor subfamily 1 group I member 2 (Mus musculus) (O54915 whole entry, looked up, the tested form may be a part): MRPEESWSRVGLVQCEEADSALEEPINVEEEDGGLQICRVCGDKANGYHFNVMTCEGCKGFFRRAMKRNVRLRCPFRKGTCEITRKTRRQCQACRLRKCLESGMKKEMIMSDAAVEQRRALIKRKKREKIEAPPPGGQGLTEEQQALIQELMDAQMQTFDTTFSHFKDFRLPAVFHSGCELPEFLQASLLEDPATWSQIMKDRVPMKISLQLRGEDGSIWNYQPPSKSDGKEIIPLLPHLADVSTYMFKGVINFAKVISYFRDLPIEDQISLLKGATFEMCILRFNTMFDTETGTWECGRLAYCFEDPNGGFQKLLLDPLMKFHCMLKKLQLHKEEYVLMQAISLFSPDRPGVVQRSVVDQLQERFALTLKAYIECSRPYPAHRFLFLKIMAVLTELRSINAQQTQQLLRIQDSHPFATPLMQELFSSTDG
In short: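 Transiently transfected HepG2 cells expressing a receptor-Gal4 chimera drive a GAL4-UAS reporter; 3 nM 6-alpha-fluorotestosterone included. Reporter mRNA read 24 h post-dose by RT-PCR and capillary electrophoresis; gain of signal relative to DMSO.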

[4] = molecular target: frog Thyroid hormone Receptor alpha (TRa), thra-a (gene 397942) (UniProt P15204); test: ATG_frTRa_XSP1: Attagene TRANS-FACTORIAL Multi-Species (XSP1) HepG2 Assay for frog Thyroid hormone Receptor alpha (TRa) (AID 2283804)
Sequence of frog Thyroid hormone Receptor alpha (TRa), thra-a (gene 397942) (P15204 whole entry, looked up, the tested form may be a part): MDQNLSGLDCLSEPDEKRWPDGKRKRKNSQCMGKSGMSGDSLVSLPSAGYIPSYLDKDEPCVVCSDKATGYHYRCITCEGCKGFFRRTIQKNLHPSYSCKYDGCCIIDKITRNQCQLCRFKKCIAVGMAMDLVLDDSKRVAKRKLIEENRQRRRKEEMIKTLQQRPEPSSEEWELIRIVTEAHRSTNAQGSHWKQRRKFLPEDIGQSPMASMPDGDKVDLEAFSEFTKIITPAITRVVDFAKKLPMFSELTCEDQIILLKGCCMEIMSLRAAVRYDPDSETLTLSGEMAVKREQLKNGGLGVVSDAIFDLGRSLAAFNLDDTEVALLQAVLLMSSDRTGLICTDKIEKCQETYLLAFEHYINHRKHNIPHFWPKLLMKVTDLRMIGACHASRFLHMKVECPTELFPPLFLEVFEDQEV
In short: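 HepG2 cells transiently transfected with frog TRa-GAL4 chimeric reporter units, dosed 24 hr with 3 nM 6-alpha-fluorotestosterone present; reporter mRNA quantified by RT-PCR, fluorescent labelling and capillary electrophoresis, gain of signal versus DMSO.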

[5] = molecular target: human Thyroid hormone Receptor alpha (TRa), THRA (gene 7067) (UniProt P10827); test: ATG_hTRa_XSP1: Attagene TRANS-FACTORIAL Multi-Species (XSP1) HepG2 Assay for human Thyroid hormone Receptor alpha (TRa) (AID 2283805)
Sequence of human Thyroid hormone Receptor alpha (TRa), THRA (gene 7067) (P10827 whole entry, looked up, the tested form may be a part): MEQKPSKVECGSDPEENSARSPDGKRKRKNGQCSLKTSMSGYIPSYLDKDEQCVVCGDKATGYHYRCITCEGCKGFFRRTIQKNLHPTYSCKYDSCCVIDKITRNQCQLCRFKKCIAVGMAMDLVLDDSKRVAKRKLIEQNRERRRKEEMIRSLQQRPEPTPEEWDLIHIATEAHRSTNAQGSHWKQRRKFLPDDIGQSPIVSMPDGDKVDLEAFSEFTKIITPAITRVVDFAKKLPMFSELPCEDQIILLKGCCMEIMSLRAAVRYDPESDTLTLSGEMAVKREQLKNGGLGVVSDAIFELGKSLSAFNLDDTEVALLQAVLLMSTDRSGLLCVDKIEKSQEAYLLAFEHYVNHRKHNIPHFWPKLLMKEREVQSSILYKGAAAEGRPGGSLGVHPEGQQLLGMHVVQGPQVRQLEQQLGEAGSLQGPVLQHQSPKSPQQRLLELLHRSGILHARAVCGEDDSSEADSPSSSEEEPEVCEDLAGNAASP
In short: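 HepG2 cells transiently transfected with GAL4-UAS reporter units expressing chimeric NR-Gal4 proteins, dosed 24 hours with 3 nM 6-alpha-fluorotestosterone present. Reporter mRNA measured by RT-PCR and capillary electrophoresis; gain of signal fitted versus DMSO.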

[6] = tested on: turtle Thyroid Hormone Receptor, alpha (TRa), gene 101949057; test: ATG_trTRa_XSP1: Attagene TRANS-FACTORIAL Multi-Species (XSP1) HepG2 Assay for turtle Thyroid Hormone Receptor, alpha (TRa) (AID 2283806)
In short: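 HepG2 cells transiently transfected with GAL4-UAS reporter units and chimeric receptor-Gal4 constructs, with 3 nM 6-alpha-fluorotestosterone present. Reporter mRNA was quantified 24 h after dosing by RT-PCR, 6-FAM labelling and capillary electrophoresis; gain of signal versus DMSO.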

[7] = molecular target: zebrafish Thyroid Hormone Receptor alpha (TRa), thraa (gene 30670) (UniProt Q98867); test: ATG_zfTRa_XSP1: Attagene TRANS-FACTORIAL Multi-Species (XSP1) HepG2 Assay for zebrafish Thyroid Hormone Receptor alpha (TRa) (AID 2283807)
Sequence of zebrafish Thyroid Hormone Receptor alpha (TRa), thraa (gene 30670) (Q98867 whole entry, looked up, the tested form may be a part): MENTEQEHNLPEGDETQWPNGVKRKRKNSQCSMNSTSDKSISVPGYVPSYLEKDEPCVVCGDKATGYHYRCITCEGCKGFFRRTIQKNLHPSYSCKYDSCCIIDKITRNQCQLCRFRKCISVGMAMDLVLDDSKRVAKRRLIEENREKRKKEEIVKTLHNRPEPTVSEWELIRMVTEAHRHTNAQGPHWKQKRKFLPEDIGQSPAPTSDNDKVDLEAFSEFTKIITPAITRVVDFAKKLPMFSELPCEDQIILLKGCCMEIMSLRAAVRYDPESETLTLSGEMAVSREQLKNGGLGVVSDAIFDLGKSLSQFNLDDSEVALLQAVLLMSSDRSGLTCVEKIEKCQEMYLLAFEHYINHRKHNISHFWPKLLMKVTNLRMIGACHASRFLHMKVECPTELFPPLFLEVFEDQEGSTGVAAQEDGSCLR
In short: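 HepG2 cells transiently transfected with GAL4-UAS reporter units including a zebrafish TRa–Gal4 chimera, dosed 24 h with 3 nM 6-alpha-fluorotestosterone present. Reporter mRNA quantified by RT-PCR and capillary electrophoresis; gain versus DMSO.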

[8] = molecular target: human Thyroid hormone Receptor beta (TRb), THRB (gene 7068) (UniProt P10828); test: ATG_hTRb_XSP1: Attagene TRANS-FACTORIAL Multi-Species (XSP1) HepG2 Assay for human Thyroid hormone Receptor beta (TRb) (AID 2283808)
Sequence of human Thyroid hormone Receptor beta (TRb), THRB (gene 7068) (P10828 whole entry, looked up, the tested form may be a part): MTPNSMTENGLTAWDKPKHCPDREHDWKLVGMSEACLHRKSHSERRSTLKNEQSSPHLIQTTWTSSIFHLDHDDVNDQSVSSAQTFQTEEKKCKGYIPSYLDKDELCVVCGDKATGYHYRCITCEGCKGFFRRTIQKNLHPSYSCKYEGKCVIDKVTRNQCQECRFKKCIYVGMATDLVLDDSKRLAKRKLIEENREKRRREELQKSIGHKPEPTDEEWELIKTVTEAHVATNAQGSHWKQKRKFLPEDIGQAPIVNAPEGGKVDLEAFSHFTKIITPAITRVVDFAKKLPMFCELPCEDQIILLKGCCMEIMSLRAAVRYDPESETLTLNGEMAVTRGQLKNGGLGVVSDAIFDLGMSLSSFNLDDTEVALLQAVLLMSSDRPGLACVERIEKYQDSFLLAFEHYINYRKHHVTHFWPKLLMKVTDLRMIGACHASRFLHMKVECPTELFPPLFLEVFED
In short: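 HepG2 cells transiently transfected with reporter units driving GAL4-UAS reporters for chimeric NR-Gal4 proteins; 24 h chemical exposure with 3 nM 6-alpha-fluorotestosterone present. Reporter mRNA quantified by RT-PCR and capillary electrophoresis, gain of signal versus DMSO.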

[9] = molecular target: zebrafish Thyroid Hormone Receptor beta (TRb), thrb (gene 30607) (UniProt Q9PVE4); test: ATG_zfTRb_XSP1: Attagene TRANS-FACTORIAL Multi-Species (XSP1) HepG2 Assay for zebrafish Thyroid Hormone Receptor beta (TRb) (AID 2283809)
Sequence of zebrafish Thyroid Hormone Receptor beta (TRb), thrb (gene 30607) (Q9PVE4 whole entry, looked up, the tested form may be a part): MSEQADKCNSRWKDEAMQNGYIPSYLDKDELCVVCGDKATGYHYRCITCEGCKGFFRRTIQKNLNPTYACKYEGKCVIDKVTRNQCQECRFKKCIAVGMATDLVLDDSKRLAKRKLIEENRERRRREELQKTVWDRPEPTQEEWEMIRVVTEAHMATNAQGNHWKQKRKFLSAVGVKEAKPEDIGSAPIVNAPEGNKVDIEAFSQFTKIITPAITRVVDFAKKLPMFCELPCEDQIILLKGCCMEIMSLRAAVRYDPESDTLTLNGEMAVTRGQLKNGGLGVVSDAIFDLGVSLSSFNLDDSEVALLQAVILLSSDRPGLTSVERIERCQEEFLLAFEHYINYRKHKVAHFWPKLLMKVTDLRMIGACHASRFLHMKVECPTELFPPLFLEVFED
In short: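 HepG2 cells transiently transfected with multiplexed GAL4-UAS reporter units expressing chimeric zebrafish TRb–Gal4. Dosed 24 h with 3 nM 6-alpha-fluorotestosterone present; reporter mRNA measured by RT-PCR, HpaI digestion and capillary electrophoresis; gain of signal versus DMSO.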

[10] = ATG_XTT_Cytotoxicity_XSP1: Cytotoxicity Assessment in the Attagene TRANS-FACTORIAL Multi-Species (XSP1) HepG2 Assay (AID 2283810)
In short: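 XTT viability readout taken at 24 hours post-dosing in HepG2 liver cells co-treated with 3 nM 6-alpha-fluorotestosterone. Signal loss relative to DMSO controls reflects cytotoxicity.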

[11] = ATG_M_06_XSP2: Attagene TRANS-FACTORIAL Multi-Species (XSP2) HepG2 Assay for M06 Transcription Factor (Internal Marker) (AID 2283811);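 also: internal background marker reporter mRNA measured by RT-PCR and capillary electrophoresis; hits are increases in signal above the DMSO baseline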
In short: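 HepG2, multiplexed reporter transfection; 24 h dosing; AR stimulated with 3 nM 6-alpha-fluorotestosterone + 1.5 nM norgestrel; RNA → RT-PCR → 6-FAM primer extension → HpaI → CE. Positive direction vs DMSO.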

[12] = tested on: turtle Estrogen Receptor (ERa), gene 101933533; test: ATG_trERa_XSP2: Attagene TRANS-FACTORIAL Multi-Species (XSP2) HepG2 Assay for turtle Estrogen Receptor (ERa) (AID 2283812);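 also: human HepG2 liver cells transiently expressing turtle ERa-Gal4 chimeric receptor; actives raise reporter signal above DMSO so AC50 reflects agonist activity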
In short: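 HepG2 cells transiently transfected with GAL4-UAS reporter units expressing turtle ERa-Gal4 chimera. Reporter mRNA measured after 24 h dosing by RT-PCR, fluorescent labelling and capillary electrophoresis; gain of signal fitted versus DMSO.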

[13] = molecular target: Estrogen receptor beta (Homo sapiens) (UniProt Q92731); test: ATG_hERb_XSP2: Attagene TRANS-FACTORIAL Multi-Species (XSP2) HepG2 Assay for human Estrogen Receptor (ERb) (AID 2283813);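 also: actives raise reporter mRNA above DMSO so AC50 reflects agonist induction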
Sequence of Estrogen receptor beta (Homo sapiens) (Q92731 whole entry, looked up, the tested form may be a part): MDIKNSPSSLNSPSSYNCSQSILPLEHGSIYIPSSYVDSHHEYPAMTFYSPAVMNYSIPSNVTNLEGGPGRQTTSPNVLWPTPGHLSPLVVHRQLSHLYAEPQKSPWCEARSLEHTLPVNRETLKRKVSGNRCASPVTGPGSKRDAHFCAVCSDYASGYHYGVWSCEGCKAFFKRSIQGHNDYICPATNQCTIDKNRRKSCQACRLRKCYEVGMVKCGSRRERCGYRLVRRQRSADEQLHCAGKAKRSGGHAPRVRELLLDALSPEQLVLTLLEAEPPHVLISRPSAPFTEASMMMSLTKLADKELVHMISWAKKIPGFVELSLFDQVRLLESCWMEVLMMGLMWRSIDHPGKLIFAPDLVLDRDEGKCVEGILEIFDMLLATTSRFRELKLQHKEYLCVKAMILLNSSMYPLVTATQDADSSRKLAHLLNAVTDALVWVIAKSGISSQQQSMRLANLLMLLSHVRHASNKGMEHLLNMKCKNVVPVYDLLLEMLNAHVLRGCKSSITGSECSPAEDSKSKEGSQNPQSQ
In short: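 HepG2 cells transiently transfected with GAL4-UAS reporter units and chimeric human ERb-Gal4, 24 h exposure. Reporter mRNA quantified by RT-PCR with FAM labelling, HpaI digestion and capillary electrophoresis; gain of signal versus DMSO.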

[14] = molecular target: zebrafish Estrogen Receptor (ER1), esr1 (gene 259252) (UniProt P57717); test: ATG_zfER1_XSP2: Attagene TRANS-FACTORIAL Multi-Species (XSP2) HepG2 Assay for zebrafish Estrogen Receptor (ER1) (AID 2283816)
Sequence of zebrafish Estrogen Receptor (ER1), esr1 (gene 259252) (P57717 whole entry, looked up, the tested form may be a part): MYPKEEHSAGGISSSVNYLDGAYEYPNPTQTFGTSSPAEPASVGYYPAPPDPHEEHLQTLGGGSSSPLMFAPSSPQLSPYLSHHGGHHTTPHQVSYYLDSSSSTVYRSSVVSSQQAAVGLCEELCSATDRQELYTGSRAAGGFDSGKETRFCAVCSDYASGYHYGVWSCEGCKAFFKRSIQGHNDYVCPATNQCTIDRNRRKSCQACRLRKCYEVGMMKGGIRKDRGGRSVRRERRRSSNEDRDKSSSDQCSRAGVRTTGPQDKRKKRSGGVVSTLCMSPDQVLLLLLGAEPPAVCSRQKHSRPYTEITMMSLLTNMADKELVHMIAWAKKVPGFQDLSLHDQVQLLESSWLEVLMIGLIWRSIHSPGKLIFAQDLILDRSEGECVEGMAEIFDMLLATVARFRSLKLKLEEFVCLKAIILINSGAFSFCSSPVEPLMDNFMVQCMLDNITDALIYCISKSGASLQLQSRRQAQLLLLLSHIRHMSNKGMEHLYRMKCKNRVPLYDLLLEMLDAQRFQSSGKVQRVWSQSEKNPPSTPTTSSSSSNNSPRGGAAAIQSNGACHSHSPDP
In short: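 HepG2 cells transiently transfected with a GAL4-UAS reporter and a chimeric zebrafish ER1-Gal4 construct, dosed 24 h. Reporter mRNA quantified by RT-PCR, labelling, HpaI digestion and capillary electrophoresis, relative to DMSO.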

[15] = molecular target: chicken Estrogen Receptor (ERa), ESR1 (gene 396099) (UniProt P06212); test: ATG_chERa_XSP2: Attagene TRANS-FACTORIAL Multi-Species (XSP2) HepG2 Assay for chicken Estrogen Receptor (ERa) (AID 2283817);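 also: actives raise reporter signal above DMSO so AC50 reflects ER activation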
Sequence of chicken Estrogen Receptor (ERa), ESR1 (gene 396099) (P06212 whole entry, looked up, the tested form may be a part): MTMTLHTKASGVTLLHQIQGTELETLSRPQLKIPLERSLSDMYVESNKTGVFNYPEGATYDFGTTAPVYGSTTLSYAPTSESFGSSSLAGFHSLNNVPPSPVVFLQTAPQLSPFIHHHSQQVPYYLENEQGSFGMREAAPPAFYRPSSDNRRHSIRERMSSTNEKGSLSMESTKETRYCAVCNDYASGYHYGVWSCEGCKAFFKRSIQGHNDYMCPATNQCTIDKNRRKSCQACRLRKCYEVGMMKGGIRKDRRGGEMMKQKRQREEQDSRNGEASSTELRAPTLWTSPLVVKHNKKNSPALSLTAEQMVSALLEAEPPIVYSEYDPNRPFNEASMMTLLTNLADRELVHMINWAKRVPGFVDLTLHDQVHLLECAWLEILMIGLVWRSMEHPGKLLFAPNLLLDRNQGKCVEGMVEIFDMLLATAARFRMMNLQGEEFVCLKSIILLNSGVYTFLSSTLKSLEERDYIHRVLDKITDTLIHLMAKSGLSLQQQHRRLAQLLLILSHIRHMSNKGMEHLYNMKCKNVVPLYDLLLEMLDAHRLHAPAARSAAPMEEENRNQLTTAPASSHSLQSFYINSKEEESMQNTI
In short: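 Transient MRTU transfection of HepG2 → 24 h chemical dosing → TriZol RNA, oligo(dT) RT → PCR, 6-FAM primer extension, HpaI digest → CE quantitation of chicken ERa-Gal4-driven reporter mRNA. Positive direction vs DMSO.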

[16] = tested on: zebrafish Estrogen Receptor (ER2a), gene 317734; test: ATG_zfER2a_XSP2: Attagene TRANS-FACTORIAL Multi-Species (XSP2) HepG2 Assay for zebrafish Estrogen Receptor (ER2a) (AID 2283818);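 also: hits raise reporter mRNA so AC50 reflects activation of zebrafish ER2a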
In short: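 HepG2 cells transiently transfected with GAL4-UAS reporter units and chimeric zebrafish ER2a-Gal4, exposed 24 h; medium contains 3 nM 6-alpha-fluorotestosterone and 1.5 nM norgestrel. Reporter mRNA quantified by RT-PCR, HpaI digestion, capillary electrophoresis; gain versus DMSO.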

[17] = tested on: frog Estrogen Receptor (ER), gene 398734; test: ATG_frER1_XSP2: Attagene TRANS-FACTORIAL Multi-Species (XSP2) HepG2 Assay for frog Estrogen Receptor (ER) (AID 2283821);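 also: hits raise reporter mRNA above DMSO baseline so potency means agonist or activator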
In short: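 Steps: transfect HepG2 with multiple reporter transcription units; treat with chemical for 24 h; isolate RNA, reverse-transcribe, PCR-amplify, label with 6-FAM, digest with HpaI; resolve fragments by capillary electrophoresis. Signal is scored against DMSO.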

[18] = molecular target: GAL4 Transcription Factor (Internal Marker), GAL4 (gene 855828) (UniProt P04386); test: ATG_GAL4_XSP2: Attagene TRANS-FACTORIAL Multi-Species (XSP2) HepG2 Assay for GAL4 Transcription Factor (Internal Marker) (AID 2283814);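 also: GAL4 reporter mRNA background control in MRTU transfected cells not a receptor target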
In short: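 HepG2 cells transiently transfected with GAL4-UAS reporter units, stimulated with 3 nM 6-alpha-fluorotestosterone plus 1.5 nM norgestrel, dosed 24 h. Reporter mRNA by RT-PCR/capillary electrophoresis; gain-of-signal fit versus DMSO, background control.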

[19] = tested on: turtle Androgen Receptor (AR), gene 101947425; test: ATG_trAR_XSP2: Attagene TRANS-FACTORIAL Multi-Species (XSP2) HepG2 Assay for turtle Androgen Receptor (AR) (AID 2283815)
In short: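 HepG2 cells transiently transfected with GAL4-UAS reporter units for chimeric NR-Gal4 receptors; 24 h dosing in presence of 3 nM 6-alpha-fluorotestosterone and 1.5 nM norgestrel. Reporter mRNA by RT-PCR and capillary electrophoresis, gain of signal versus DMSO.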

[20] = tested on: chicken Androgen Receptor (AR), gene 422165; test: ATG_chAR_XSP2: Attagene TRANS-FACTORIAL Multi-Species (XSP2) HepG2 Assay for chicken Androgen Receptor (AR) (AID 2283819);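 also: hits raise reporter mRNA above DMSO so potency is for activation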
In short: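 HepG2 cells transiently transfected with chicken AR–GAL4 chimeric reporter constructs, stimulated with 3 nM 6-alpha-fluorotestosterone plus 1.5 nM norgestrel, dosed 24 h. Reporter mRNA quantified by RT-PCR and capillary electrophoresis; gain of signal fitted versus DMSO.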

Measured: AC50

CC(C)C(=O)Nc1ccc([N+](=O)[O-])c(C(F)(F)F)c1
inactive: [1] | [10] | [11] | [12] | [13] | [14] | [15] | [16]
active: [2] 27.1 µM | [3] 27.4 µM | [4] 63.9 µM | [5] 29 µM | [6] 22.7 µM | [7] 18.3 µM | [8] 100 µM | [9] 40.2 µM | [17] 26.3 µM

CCN(CC)C(=S)SSC(=S)N(CC)CC
inactive: [2] | [4] | [5] | [6] | [7] | [8] | [9] | [11]
active: [10] 30.8 µM

C=CCc1cc(S(=O)(=O)c2ccc(O)c(CC=C)c2)ccc1O
active: [2] 3.63 µM | [6] 100 µM | [10] 160 µM | [12] 8.75 µM | [15] 3.5 µM | [20] 8.4 µM | [17] 8.79 µM
not listed: [3] | [7] | [14]
inactive: all other assays above
